From PubChem BioAssay (NCATS)
Several values for one entry are separate records, joined by “and”; a condition that tells them apart may be missing. Equal entries are not always repeated. Records with an inconclusive call do not appear. Activity calls are given as the source filed them. Unless noted, calls come from the whole dose curve; as a rule, active = well fitted curve in the direction sought with a large enough effect; inconclusive = small, poorly fitted or top-dose-only effect, or another doubt; inactive = no such curve, though single readings can be large; an effect the other way counts as inactive or inconclusive.

Columns and labels:
[1] = target: Guanine nucleotide-binding protein G(i) subunit alpha-1 (Homo sapiens) (UniProt P63096); assay: qHTS Assay for Inhibitors of RGS12 GoLoco Motif Activity (Green Fluorophore) (AID 879);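 note: 0% = labeled peptide with Gαi1 and full inhibition = labeled peptide alone without protein; negative values mean loss of peptide binding seen as reduced polarization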
In short: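 A drop in FITC polarization marked displacement of the FITC-tagged RGS12 GoLoco peptide (10 nM) from Gαi1 (50 nM). Compounds were incubated 10 min at room temperature in Tris pH 7.5 buffer containing 150 mM NaCl, 0.1 mM GDP and 0.05% NP40; unlabeled peptide titration served as control.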

[2] = target: Cytochrome P450 2C9 (Homo sapiens) (UniProt P11712); assay: qHTS Assay for Inhibitors and Substrates of Cytochrome P450 2C9 (AID 883); note: nearly all actives have a fitted effect of over 60% in size; note: potency is the fitted concentration of half-maximal effect
In short: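 10nM CYP2C9 + 100uM Luciferin-H (=KM), 25mM KPO4; cpd 10 min 37C; NADPH regen, 60 min 37C; stop/detect with P450 Glo-Buffer 20 min; luminescence. Norm. to 57uM sulphaphenazole as full inhibition.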

[3] = target: Cytochrome P450 2D6 (Homo sapiens) (UniProt P10635); assay: qHTS Assay for Inhibitors and Substrates of Cytochrome P450 2D6 (AID 891); note: nearly all actives have a fitted effect of over 60% in size; note: potency is the fitted concentration of half-maximal effect
In short: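 Luminescent read-out of luciferin formed by 5 nM human CYP2D6 demethylating 30 uM Luciferin-ME EGE (Km level) over 60 min at room temperature after NADPH regeneration addition. Data normalized to full inhibition by 1.43 uM quinidine.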

[4] = target: Cytochrome P450 2C19 (Homo sapiens) (UniProt P33261); assay: qHTS Assay for Inhibitors and Substrates of Cytochrome P450 2C19 (AID 899); note: nearly all actives have a fitted effect of over 60% in size; note: potency is the fitted concentration of half-maximal effect
In short: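 Luminescent read-out of luciferin formed from Luciferin-H EGE (10uM, equal to KM). Enzyme 5nM in 50mM KPO4; compound added, 10 min at 37C, then NADPH regenerating system for 60 min at 37C. Full inhibition defined by 57uM ketoconazole.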

[5] = qHTS Assay for Identification of Small Molecule Agonists for Thrombopoietin (TPO) Signaling Pathway (AID 917); note: % is set by controls: 0 for no effect and ±100 for the full control effect
In short: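 Human TPO receptor–transfected Ba/F3 cells (murine, IL-3-dependent) in IL-3-deficient medium; compounds plus TPO at EC50, 26 pM final; 24 hrs, 37 C; GpIIb-luciferase luminescence after 10 min RT detection.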

[6] = target: Muscarinic acetylcholine receptor M1 (Rattus norvegicus) (UniProt P08482); assay: qHTS Assay for Antagonists of Acetylcholine Muscarinic M1 Receptor: Kinetic Measurement of Intracellular Calcium Response (AID 943); note: nearly all actives have a fitted effect of over 75% in size; note: potency is the fitted concentration of half-maximal effect
In short: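 Read-out: peak over basal Fluo-4 fluorescence, kinetic at 1 Hz for 4 min after EC80 carbachol (100 nM final). Rat M1-CHO cells, dye loaded 1 h at 37C, compound added 10 min before agonist.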

[7] = target: Pyruvate kinase (Leishmania mexicana) (UniProt Q27686); assay: qHTS Validation Assay for Inhibitors of Leishmania Mexicana Pyruvate Kinase (AID 945);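 note: 0% = DMSO only neutral control wells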
In short: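 Mutant LmPYK (E451W), 0.2 nM, plus 0.5 mM PEP and 0.1 mM ADP in 50 mM imidazole pH 7.2 containing 0.01% Tween 20 and 0.05% BSA. Incubated 1 h at room temperature; luminescence via PKLight, normalized to DMSO.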

[8] = Confirmation and Secondary Assay for Modulators of Hemoglobin Beta Chain Splicing at IVS2 654 locus (AID 910);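 note: HeLa cells stably carrying EGFP split by mutant beta-globin IVS2-654 intron; % of control where 0% means no effect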
In short: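 HeLa cells stably expressing EGFP interrupted by β-globin IVS2-654 intron, seeded overnight in Opti-MEM/2% FCS, then treated 2 days at 37 °C. Restored splicing read as total peak GFP intensity per well by laser scanning cytometry (488 nm excitation, 500–520 nm emission); 500 nM antisense PNA as control.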

[9] = Confirmation and Secondary Assay for Modulators of Hemoglobin Beta Chain Splicing at IVS2 705 locus (AID 930);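 note: HeLa cells stably expressing the EGFP-705 splicing reporter; GFP fluorescence per well restored by corrected splicing of the IVS2-705 intron in EGFP; series mostly up to about 46 µM; % of control where 0% means no effect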
In short: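 Stable HeLa line with EGFP disrupted by mutant beta-globin intron 2 (705). Overnight attachment, then 2 days of compound at 37C, 5% CO2. Signal: peak GFP intensity summed over objects 5-250 µm.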

[10] = target: Muscarinic acetylcholine receptor M1 (Rattus norvegicus) (UniProt P08482); assay: qHTS Assay for Antagonists of Acetylcholine Muscarinic M1 Receptor: Measurement of IP-One Response (AID 944); note: nearly all actives have a fitted effect of over 75% in size; note: potency is the fitted concentration of half-maximal effect
In short: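 Read-out: HTRF competition between d2-IP1 and Eu-cryptate anti-IP1 antibody, emission 620 and 665 nm. Stimulus was carbachol, EC80 (200 nM), for 30 min in M1-CHO cells (rat receptor), after 10 min compound pre-treatment.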

[11] = target: Cytochrome P450 3A4 (Homo sapiens) (UniProt P08684); assay: qHTS Assay for Activators of Cytochrome P450 3A4 (AID 885); note: nearly all actives have a fitted effect of over 65% in size
In short: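 Luminescent readout of luciferin formed from 25 uM Luciferin-PPXE (KM level) by 20 nM CYP3A4 in 200 mM KPO4, with 60 min NADPH-driven reaction at room temperature after 10 min compound exposure. Ketoconazole (57 uM) defined 100% inhibition.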

[12] = Cellular Toxicity (caspase-3) N2a (AID 665);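 note: compound exposure lasted 16 h at 37 °C before readout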
In short: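 Luminescent Caspase-Glo 3/7 readout in N2a mouse neuroblastoma cells after 16 h compound exposure at 37 °C. Signal scaled to DMSO (basal) and 10 uM staurosporine (100%). Concentration-response fitted with Hill equation for AC50.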

[13] = Cellular Toxicity (caspase-3) NIH 3T3 (AID 666);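 note: 0% = DMSO basal and 100% = 100 µM tamoxifen stimulation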
In short: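 NIH 3T3, 1000 cells/well, 5 hr settle then 16 hr compound at 37°C; Caspase-Glo 3/7, 20 min RT, luminescence. DMSO = basal, 100 uM tamoxifen = 100%. Hill-equation AC50, qHTS.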

[14] = Cellular Toxicity (caspase-3) Renal Proximal Tubule (AID 667);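 note: cells exposed to compound for 16 hours at 37 °C before detection; 0% = DMSO basal and 100% = 10 µM staurosporine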
In short: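 Caspase-Glo 3/7 read-out, rat primary kidney proximal tubule cells. Compound exposure 16 h, 37 °C; detection after 1 h at RT. Activity scaled to DMSO and 10 uM staurosporine.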

[15] = Cell Viability - LYMP2-001 (AID 921);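 note: series mostly up to about 92 µM; cells exposed to compound for 24 h at 37 °C; 0% = DMSO only and full inhibition = tetraoctylammonium bromide control wells; nearly all actives have a fitted effect of over 70% in size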
In short: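 A lymphoblastoid cell line of human origin was treated with library compounds across a concentration series for 24 hours, and viable cell number was estimated from ATP-driven luciferase light output. Hill modeling gave AC50.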

[16] = MultiTox-Fluor Cytotoxicity Assay - LYMP1-001 - Dead Cells (AID 946)
In short: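 Cytotoxicity as increased dead-cell protease fluorescence (bis-AAF-R110, 485/520 nm), read 60 min after MultiTox-Fluor reagent. Human lymphoblastoid line exposed 16 h; Hill-fitted AC50, with DMSO as 0% and 15 uM tetraoctylammonium bromide as 100%.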

[17] = MultiTox-Fluor Cytotoxicity Assay - LYMP1-001 - Live Cells (AID 947);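 note: 0% = DMSO only and full inhibition = tetraoctylammonium bromide control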
Excerpt: NIH Chemical Genomics Center [NCGC]
NIH Molecular Libraries Screening Centers Network [MLSCN]
National Institutes of Environmental Health Sciences [NIEHS]
National Toxicology Program [NTP]
We have developed a 1536-well cell-based assay for quantitative high throughput screening (qHTS) against a number of cell lines to determine in vitro cytotoxicity of small molecules. This particular assay uses a human lymphoblastoid cell line (LYMP1-001) purchased from Coriell Institute.
NCGC Assay Protocol Summary:
The MultiTox-Fluor Cytotoxicity Assay (Promega) is a homogeneous method to simultaneously measure the relative number of live and dead cells in culture by detecting changes in cell membrane integrity. There are two fluorogenic peptide substrates in the assay reagent. Viable cells are determined when the cell-permeant substrate (GF-AFC) enters the cell and is cleaved by protease from live cells resulting in liberated fluorophore. This live-cell protease activity restricted to viable cells is proportional to cell number. The dead cells are determined by using fluorogenic cell-impermeant peptide substrate (bis-AAF-R110) which cleaved by dead cell proteases leaking from damaged cell membrane.
Using the MultiTox-Fluor Cytotoxicity Assay, the relative number of live cells was measured in the lymphoblastoid cell line with complete culture medium following compound treatment for 16 hours. The assay was performed in opaque black Kalypsys 1536-well plates. In the screen, tetraoctylammonium bromide was used as positive control. Library compounds were measured for their ability to cause acute toxicity in the cell line, as reflected by a decrease in live cell protease activity, in a concentration-dependent manner. […] AC50 values were determined from concentration-response data modeled with the standard Hill equation.
qHTS protocol for MultiTox-Fluor Cytotoxicity assay
[Step] [Parameter] [Value] [Description]
1. Reagent; 5 uL; 2500 lymphoblastoid cells/well
2. Time; 5 hr; 37 C incubation
4. Controls; 23 nL; Tetraoctylammonium bromide 6.4pM to 92 uM
5. Time; 16 hr; 37 C incubation
6. Reagent; 5 uL; MuliTox-Fluor Assay reagent
7. Time; 60 min; Room Temperature
8. Detection; live-cell fluorescence (Ex/Em=405/510); EnVision plate reader
Keywords: cell viability, cytotoxicity, lymphoblastoid cell line, fluorescence, NTPHTS, NTPHTS_NCGC, NIEHS, EPA, DSSTox, MLSMR, MLSCN, NIH Roadmap, qHTS, NCGC

[18] = target: Cytochrome P450 3A4 (Homo sapiens) (UniProt P08684); assay: qHTS Assay for Inhibitors and Substrates of Cytochrome P450 3A4 (AID 884); note: series mostly up to about 57 µM; % is set by controls: 0 for no effect and ±100 for the full control effect; nearly all actives have a fitted effect of over 50% in size
In short: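 Luminescent readout of luciferin produced by CYP3A4 (20 nM) dealkylation of Luciferin-PPXE, 25 uM (its KM). NADPH-driven reaction ran 60 min at RT after 10 min compound preincubation; data scaled to 57 uM ketoconazole as 100% inhibition.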

[19] = qHTS Assay for Identification of Small Molecule Agonists for Hypoxia Response Element Signaling Pathway (AID 914; active = well fitted activation curve with a large enough effect in the signal ratio, with a control signal flat, not every such curve was filed as active; the % refers to the signal ratio; note: % of control where 0% means no effect); conditions: ME-180 (cervical carcinoma) HRE-bla reporter, beta-lactamase ratio, CoCl2, 17 h; active compounds read high
In short: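 Reporter activity (beta-lactamase, CCF4 460nm/530nm ratio) in HRE-bla ME-180 cells is recorded after 17 h compound exposure with EC50 CoCl2 at 37 degrees Celsius. AC50 values come from titration data.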

[20] = qHTS Assay for Identification of Small Molecule Antagonists for Thrombopoietin (TPO) Signaling Pathway (AID 918); conditions: TPO-dependent cell signaling reporter, antagonist mode; note: potency is the fitted concentration of half-maximal effect; nearly all actives have a fitted effect of over 60% in size
In short: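 Luminescence read-out: GPIIb-promoter luciferase in Ba/F3 cells carrying human TPO receptor. Compounds added with 26 pM TPO (EC50), 24 hrs, 37 C, 5% CO2; cells deprived of IL-3 overnight beforehand. Inhibition of signal scored.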

Sequence of Cytochrome P450 2C19 (Homo sapiens) (P33261 whole entry, looked up): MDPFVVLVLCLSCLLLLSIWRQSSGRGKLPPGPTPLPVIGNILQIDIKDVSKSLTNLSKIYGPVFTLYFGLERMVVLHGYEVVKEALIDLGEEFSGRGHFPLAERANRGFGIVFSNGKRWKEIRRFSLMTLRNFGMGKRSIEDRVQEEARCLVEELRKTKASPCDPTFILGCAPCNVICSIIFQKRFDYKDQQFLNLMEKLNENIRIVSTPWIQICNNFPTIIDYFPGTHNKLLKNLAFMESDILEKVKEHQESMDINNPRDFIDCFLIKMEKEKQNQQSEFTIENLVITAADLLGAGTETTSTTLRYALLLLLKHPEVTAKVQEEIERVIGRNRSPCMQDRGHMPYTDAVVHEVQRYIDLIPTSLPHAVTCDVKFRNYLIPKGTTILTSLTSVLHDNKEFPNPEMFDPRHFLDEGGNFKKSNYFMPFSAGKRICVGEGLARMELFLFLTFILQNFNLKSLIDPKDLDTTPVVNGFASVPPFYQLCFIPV
Sequence of Pyruvate kinase (Leishmania mexicana) (Q27686 2-499 E452W): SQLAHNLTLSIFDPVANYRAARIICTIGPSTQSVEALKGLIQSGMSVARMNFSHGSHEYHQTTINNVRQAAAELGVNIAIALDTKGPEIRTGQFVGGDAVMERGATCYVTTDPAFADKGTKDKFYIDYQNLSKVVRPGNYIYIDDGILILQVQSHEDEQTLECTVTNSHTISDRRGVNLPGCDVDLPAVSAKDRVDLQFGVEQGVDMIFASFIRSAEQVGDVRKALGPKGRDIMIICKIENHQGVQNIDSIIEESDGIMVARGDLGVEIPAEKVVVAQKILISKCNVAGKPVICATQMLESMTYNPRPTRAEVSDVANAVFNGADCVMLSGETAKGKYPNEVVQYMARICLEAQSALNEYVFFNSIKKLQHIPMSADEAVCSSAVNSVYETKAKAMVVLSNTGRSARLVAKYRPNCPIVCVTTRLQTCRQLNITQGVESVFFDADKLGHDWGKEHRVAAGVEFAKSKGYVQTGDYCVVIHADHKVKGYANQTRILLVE
Sequence of Muscarinic acetylcholine receptor M1 (Rattus norvegicus) (P08482 whole entry, looked up): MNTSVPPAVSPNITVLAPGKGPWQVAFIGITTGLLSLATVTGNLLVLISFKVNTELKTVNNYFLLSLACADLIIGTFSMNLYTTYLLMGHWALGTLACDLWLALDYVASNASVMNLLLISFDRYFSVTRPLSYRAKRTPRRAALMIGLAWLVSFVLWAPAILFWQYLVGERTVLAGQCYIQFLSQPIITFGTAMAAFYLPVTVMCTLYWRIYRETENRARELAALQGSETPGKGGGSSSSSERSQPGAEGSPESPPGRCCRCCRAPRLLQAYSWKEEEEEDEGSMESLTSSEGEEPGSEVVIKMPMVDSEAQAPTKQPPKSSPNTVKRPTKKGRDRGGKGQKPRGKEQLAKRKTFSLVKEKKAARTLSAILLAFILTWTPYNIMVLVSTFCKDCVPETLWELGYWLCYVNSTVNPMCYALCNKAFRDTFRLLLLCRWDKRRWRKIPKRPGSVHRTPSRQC
Sequence of Cytochrome P450 2D6 (Homo sapiens) (P10635 whole entry, looked up): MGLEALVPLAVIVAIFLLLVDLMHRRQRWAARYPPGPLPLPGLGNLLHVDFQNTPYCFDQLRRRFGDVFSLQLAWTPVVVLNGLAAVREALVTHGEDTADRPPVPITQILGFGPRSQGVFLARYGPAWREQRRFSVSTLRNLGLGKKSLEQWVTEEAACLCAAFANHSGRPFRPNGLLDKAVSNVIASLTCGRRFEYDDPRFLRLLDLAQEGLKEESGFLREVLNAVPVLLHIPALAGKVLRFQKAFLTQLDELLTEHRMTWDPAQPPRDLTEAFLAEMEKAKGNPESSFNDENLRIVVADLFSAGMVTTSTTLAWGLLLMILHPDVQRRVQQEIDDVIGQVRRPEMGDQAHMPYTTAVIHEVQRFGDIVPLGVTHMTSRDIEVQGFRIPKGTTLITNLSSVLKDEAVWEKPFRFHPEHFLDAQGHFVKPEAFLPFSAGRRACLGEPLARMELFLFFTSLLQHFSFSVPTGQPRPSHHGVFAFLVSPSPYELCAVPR
Sequence of Cytochrome P450 3A4 (Homo sapiens) (P08684 whole entry, looked up): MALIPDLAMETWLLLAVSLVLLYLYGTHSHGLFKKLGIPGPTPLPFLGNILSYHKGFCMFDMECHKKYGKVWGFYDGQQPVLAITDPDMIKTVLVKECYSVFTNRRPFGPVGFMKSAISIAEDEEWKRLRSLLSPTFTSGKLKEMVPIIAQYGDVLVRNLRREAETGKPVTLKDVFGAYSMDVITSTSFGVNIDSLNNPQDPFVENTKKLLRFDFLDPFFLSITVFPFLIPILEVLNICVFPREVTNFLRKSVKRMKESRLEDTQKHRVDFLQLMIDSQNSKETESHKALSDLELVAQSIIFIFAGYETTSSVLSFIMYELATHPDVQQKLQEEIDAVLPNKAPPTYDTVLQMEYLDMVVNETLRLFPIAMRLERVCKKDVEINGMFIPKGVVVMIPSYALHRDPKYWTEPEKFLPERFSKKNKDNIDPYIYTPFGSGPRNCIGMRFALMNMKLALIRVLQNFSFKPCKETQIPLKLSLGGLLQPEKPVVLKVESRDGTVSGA
Sequence of Guanine nucleotide-binding protein G(i) subunit alpha-1 (Homo sapiens) (P63096 whole entry, looked up): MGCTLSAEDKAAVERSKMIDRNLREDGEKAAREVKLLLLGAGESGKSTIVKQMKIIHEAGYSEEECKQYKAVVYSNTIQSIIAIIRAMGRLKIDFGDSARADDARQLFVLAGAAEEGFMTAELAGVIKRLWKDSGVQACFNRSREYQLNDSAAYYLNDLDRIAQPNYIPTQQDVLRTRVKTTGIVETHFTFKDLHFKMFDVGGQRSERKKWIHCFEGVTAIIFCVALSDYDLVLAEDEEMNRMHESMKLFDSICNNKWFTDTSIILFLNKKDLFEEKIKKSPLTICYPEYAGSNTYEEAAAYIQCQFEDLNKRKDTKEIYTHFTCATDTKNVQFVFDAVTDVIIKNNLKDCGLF
Sequence of Cytochrome P450 2C9 (Homo sapiens) (P11712 whole entry, looked up): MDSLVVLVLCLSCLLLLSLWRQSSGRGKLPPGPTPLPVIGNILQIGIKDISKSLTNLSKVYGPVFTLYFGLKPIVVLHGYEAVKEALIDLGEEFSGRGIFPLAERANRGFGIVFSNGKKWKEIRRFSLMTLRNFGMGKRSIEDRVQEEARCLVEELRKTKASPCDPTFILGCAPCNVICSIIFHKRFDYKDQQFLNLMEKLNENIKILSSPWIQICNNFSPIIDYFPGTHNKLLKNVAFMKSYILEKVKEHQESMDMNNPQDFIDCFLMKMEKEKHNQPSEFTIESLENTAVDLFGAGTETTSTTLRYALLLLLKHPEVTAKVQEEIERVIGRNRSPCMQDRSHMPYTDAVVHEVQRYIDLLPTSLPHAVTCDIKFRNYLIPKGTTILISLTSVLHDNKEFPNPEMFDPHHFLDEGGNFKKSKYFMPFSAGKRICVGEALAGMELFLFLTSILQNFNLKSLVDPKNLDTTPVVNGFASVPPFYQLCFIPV

CC1=C(C)C(=O)C(CCCCC#CCCCC#CCO)=C(C)C1=O
active: Potency [2] 5.01 µM | Potency [3] 31.6 µM | Potency [4] 5.01 µM
inactive: Potency [1] | outcome [5] | Potency [6] | Potency [7]

FC(F)(F)c1ccccc1-n1ccnc1
active: Potency [3] 6.31 µM
inactive: Potency [1] | outcome [8] | outcome [9] | Potency [10]

c1cnc(N2CCN(Cc3ccc4c(c3)OCO4)CC2)nc1
active: Potency [3] 0.199 µM | Potency [4] 2 µM and 631 nM | Potency [6] 14.1 µM
inactive: Potency [1] | Potency [11] | outcome [5] | Potency [7]

O=C(CCCN1CCC(O)(c2cccc(C(F)(F)F)c2)CC1)c1ccc(F)cc1
inactive: Potency [1]

COc1cc(Cc2cnc(N)nc2N)cc(OC)c1OC
inactive: outcome [12] | outcome [13] | outcome [14] | outcome [8] | outcome [15] | outcome [9] | Potency [10] | outcome [16] | outcome [17]

CN(C)CC/C=C1\c2ccccc2COc2ccccc21
active: Potency [3] 3.16 µM and 3.98 µM
inactive: Potency [1] | Potency [7]

CCCCNC(=O)NS(=O)(=O)c1ccc(C)cc1
inactive: outcome [12] | outcome [13] | outcome [14] | Potency [1] | Potency [3] | Potency [4] | outcome [8] | outcome [15] | outcome [9] | Potency [10] | outcome [16] | outcome [17]

C#CCN(C)CCCOc1ccc(Cl)cc1Cl
active: Potency [3] 2 µM and 398 nM | Potency [4] 5.01 µM and 2.51 µM
inactive: Potency [1]

NC(=O)N1c2ccccc2C=Cc2ccccc21
inactive: outcome [12] | outcome [13] | outcome [14] | Potency [1] | Potency [2] | outcome [18] | Potency [3] | Potency [4] | outcome [8] | activation [19] -7.9% and -9.09% and -6.88% | outcome [15] | outcome [9] | outcome [16] | outcome [17]

CCn1cc(C(=O)O)c(=O)c2cc3c(cc21)OCO3
inactive: Potency [1] | outcome [18] | outcome [8] | outcome [5] | outcome [9] | Potency [10]

CN(C)C(=O)Oc1ccc[n+](C)c1
inactive: outcome [18] | outcome [8] | outcome [9] | Potency [7]

CCCCCN(CCCCC)C(=O)C(CCC(=O)O)NC(=O)c1ccc(Cl)c(Cl)c1 (configuration not stated)
inactive: outcome [18] | outcome [8] | outcome [9]

COc1cc(C(=O)OCCCN2CCCN(CCCOC(=O)c3cc(OC)c(OC)c(OC)c3)CC2)cc(OC)c1OC
active: Potency [20] 10 µM | Potency [6] 0.316 µM | Potency [10] 4.47 µM
inactive: Potency [1]

CC(C)NCC(O)c1cc(O)cc(O)c1 (configuration not stated)
inactive: outcome [18] | outcome [8] | outcome [9]

CN(C)CCN(Cc1cccs1)c1ccccn1
inactive: Potency [2] | outcome [18] | outcome [8] | outcome [5] | outcome [9] | Potency [7]
